High-throughput results as filed in PubChem BioAssay.
HT1080 IDH1KD tx = toxicity to HT-1080 IDH1 knockdown cells (counter line) | HT-1080 IDH1 knockdown viability, ATP luminescence, 48 h | Potency, µM (titrated, usually from 46.1 µM), inactives show at the highest dose activity, negative = toxicity, actives largely listed as cytotoxic | hit rate 2% among 360,000;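 further: potency means the concentration at half of the fitted maximal effect; 0% = DMSO wells and -100% = cell-free medium wells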
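Luminescent ATP read-out (CellTiter-Glo, 10 min at room temperature) after 48 h compound exposure at 37 °C gave viability of IDH1-knockdown HT-1080 cells. Activity was normalised to DMSO and cell-free wells, then fitted as concentration-response curves.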
DT40 TDP1 CPT = growth inhibition of DT40 Tdp1-/-;hTDP1 cells with camptothecin (screen for TDP1 inhibitors); hit rate 12% among 420,000; Potency, µM (titrated, usually from 46.2 µM), without a hit: at the top dose activity change, negative = growth inhibition, hits mostly inhibitors; AID 686979; chicken DT40 Tdp1-/-;hTDP1 cells + 20 nM CPT, ATP luminescence, 48 h; further: potency means the concentration at half of the fitted maximal effect; nearly all actives have a fitted effect of over 55% in size
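Cell growth measured by CellTiter-Glo luminescence after a minimum 48 h, 37 C compound exposure with 20 nM CPT in Tdp1-knockout DT40 cells stably expressing hTDP1, seeded 400/well; qHTS titration format.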
ELG1 DNA repair = inhibitors of ELG1-dependent DNA repair in HEK293T cells. hit rate 2.3% among 330,000. HEK293T ELG1-luciferase reporter, luminescence, 16 h; DNA damage induced by 5-fluorouridine. Potency, µM (titrated, usually from 46.1 µM), inactives show at the highest dose activity change, negative = inhibition, actives largely listed as inhibitors; further: potency means the concentration at half of the fitted maximal effect; nearly all actives have a fitted effect of over 55% in size
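DMSO vehicle served as the neutral condition. Each well held 2,000 cells given 5-fluorouridine plus compound; after 16 hr at 37 °C/5% CO2, ONE-Glo was added and luciferase measured 30 min later.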
TDP1 cell noCPT = qHTS for Inhibitors of human tyrosyl-DNA phosphodiesterase 1 (TDP1): qHTS in cells in absence of CPT | Potency, µM (titrated, usually from 46.2 µM), inactives show top-dose activity change, negative = growth inhibition, most hits filed as inhibitors | hit rate 15% among 420,000 | DT40 Tdp1-/- hTDP1 cells, no CPT, ATP luminescence, 48 h | AID 686978, 2013; further: potency means the concentration at half of the fitted maximal effect; nearly all actives have a fitted effect of over 55% in size
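Camptothecin absent (DMSO only). Human TDP1-complemented DT40 knockout cells, 400 cells/well, 37 °C for minimum 48 hr; ATP measured via CellTiter-Glo, 30 min dark incubation, luminescence.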
HT1080NT lethal = kills 2HG-producing HT-1080-NT fibrosarcoma cells; Potency, µM (titrated, usually from 46.1 µM), without a hit: top-dose activity, negative = less viability, hits mostly cytotoxic; HT-1080-NT fibrosarcoma viability, CellTiter-Glo ATP luminescence, 48 h; AID 686970; hit rate 1.6% among 360,000;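 further: NT is the 2HG producing partner of a matched IDH1 knockdown line; potency means the concentration at half of the fitted maximal effect; 0% = DMSO-treated cells and -100% = media-only wells without cells; nearly all actives have a fitted effect of over 55% in size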
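Read-out is CellTiter-Glo luminescence after 10 minutes at room temperature, following 48 hours' compound treatment of HT-1080-NT cells (750 cells/well, RPMI, 5% FBS, 37 degrees C).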
IL1B secr inh = blocks inflammasome-driven IL-1 beta release. activity change, % at 57.5 µM. AID 743279. THP-1 LPS/ATP IL-1B secretion, AlphaLISA, 16 h; stronger effect = lower value. hit rate 4.7% among 360,000; in the data active means activity change below about -50%; inconclusive means mostly about -30% to -49%
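THP-1 cells pretreated 1 hr with compounds (up to 57.5 uM final), then stimulated with LPS (250 ng/mL final) plus ATP (1.25 mM final); secreted IL-1B measured by AlphaLISA after 16 hr, decreased signal indicating inhibition.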
Starred values were filed as active, the others as inactive; ? = inconclusive; . = no result given. Compounds with a hit are over-represented: about 19% of the library has one in this group of screens. Unless noted, the call rests on the fitted dose curve; in most records, active means well fitted curve in the direction sought with a large enough effect; inconclusive means small, poorly fitted or top-dose-only effect, or another doubt; inactive means no such curve, though single readings can be large; an effect the other way counts as inactive or inconclusive. Unless noted, on the % scale 0 is the no-effect control and ±100 the full control effect.

SMILES | HT1080 IDH1KD tx | DT40 TDP1 CPT | ELG1 DNA repair | TDP1 cell noCPT | HT1080NT lethal | IL1B secr inh
COc1ccc(CCNC(=O)COc2ccc(N(C)S(=O)(=O)c3ccc(Cl)cc3)cc2)cc1 | -10% | 23µM* | ? | ? | -2% | -14
O=c1c(-c2ccccc2)nc2cnc(N3CCOCC3)nc2n1C[C@H]1CCCO1 | . | 0% | . | 12% | . | .
C[C@@H]1CN([C@@H](C)CO)C(=O)c2cc(Br)cnc2O[C@H]1CN(C)C(=O)Nc1ccc(F)cc1 | 1% | -1% | . | -6% | 5% | 9
Cc1ccc(N2CCN(c3nc4ccc(C(=O)c5ccccc5)cc4n4cnnc34)CC2)c(C)c1 | . | ? | . | 18µM* | . | .
N#CCC(C(=O)c1cccnc1)c1ccccc1 (stereo unspecified) | 2% | -9% | . | -2% | 0% | 2
Cc1cnc(C)c(-c2ccc(F)c3c2OC(CNC(=O)Cc2c(F)cccc2F)C3)n1 (stereo unspecified) | . | 9% | . | -11% | . | .
COc1ccc(C2c3[nH]c4ccccc4c3CCN2C(=O)c2ccccc2C(C)=O)c(F)c1 (stereo unspecified) | -16% | ? | ? | ? | -28% | ?
CNC(C)C(=O)NC(C(=O)N1CCCC1C(=O)NNc1ccccc1)C(C)C (stereo unspecified) | 2.3µM* | 21% | 0% | 0% | 1.3µM* | 20
Cn1c(=O)c2c(-c3ccccc3)n(-c3cc([N+](=O)[O-])ccc3O)cc2n(C)c1=O | 10% | -26% | . | -9% | 11% | 33
CC(C)(C)CC(C)(C)Nc1c(-c2ccc(O)cc2)nc2cnccn12 | ? | 18µM* | . | 26µM* | ? | -15
COc1c(O[C@@H]2O[C@H](CO)[C@@H](O)[C@H](O)[C@H]2O)cc2c(c1OC)-c1ccc(SC)c(=O)cc1C(NC(C)=O)CC2 (stereo partly specified) | ? | 8% | 1% | 5% | ? | 40
Cc1cc(NCCCOC(C)C)n2c(nc3ccccc32)c1C#N | 1% | ? | ? | 26µM* | 0% | -7
N#Cc1c([N+](=O)[O-])cc([N+](=O)[O-])cc1S(=O)(=O)Cc1ccccc1 | 2.9µM* | 0.21µM* | 16µM* | 0.18µM* | 21µM* | -112*
COc1cccc(-c2nc3n(n2)C(c2cccs2)C(C(=O)Nc2cccnc2)=C(C)N3)c1 (stereo unspecified) | 1% | 15µM* | -8% | ? | 4% | 15
CCOC(=O)c1sc(N)c(C(=O)OCC)c1COC(=O)C1CC(=O)N(Cc2ccco2)C1 (stereo unspecified) | -7% | 2% | ? | -26% | -2% | -11
COc1ccc(NC(=O)c2ccco2)cc1NC(=O)C(C)(C)Oc1ccc(Cl)cc1 | . | 18µM* | . | ? | . | .
O=C(c1ccco1)N1CCN(C(=O)c2ccc(-c3ccc(Cl)cc3)o2)CC1 | 10% | 18µM* | ? | ? | 11% | -6
COc1cc(C(=O)NCC(c2ccco2)N2CCCC2)ccc1OCc1ccc(Cl)cc1Cl (stereo unspecified) | ? | ? | . | 23µM* | ? | ?
CCOc1ccccc1NC(=O)C1CCCN(c2c(CC)c(C)nc3ncnn23)C1 (stereo unspecified) | -18% | 21µM* | ? | 21µM* | -12% | -16
CCc1ccccc1OCC(=O)NNCC(=O)Nc1cccc(C#N)c1 | -6% | -26% | -9% | ? | -8% | -6
Cc1nn2c(C(F)(F)F)cc(-c3ccc(OC(C)C)cc3)nc2c1C#N | . | -15% | . | -26% | . | .
COc1ccccc1CNS(=O)(=O)c1ccc2c(c1)CC(C)N2C(C)=O (stereo unspecified) | . | ? | . | 18µM* | . | .
CCCCN1CCC(COC(=O)c2cc(Cl)c(N)c3c2OCCO3)CC1 | -4% | 5% | -6% | -25% | 11% | -14
C/C=C(/C)C(=O)O[C@@H]1c2c(ccc3ccc(=O)oc23)O[C@@H]1C(C)(C)OC(=O)/C(C)=C\C | ? | ? | ? | 16µM* | ? | -11
COc1ccc(CCN(C)CC(=O)Nc2ccc(F)c(Cl)c2)cc1OC | -3% | -2% | -1% | ? | -23% | -58*
SMILES | HT1080 IDH1KD tx | DT40 TDP1 CPT | ELG1 DNA repair | TDP1 cell noCPT | HT1080NT lethal | IL1B secr inh
CCCCn1c(N)c(N(CCC(C)C)C(=O)C2CC(=O)N(CCc3ccc(OC)c(OC)c3)C2)c(=O)[nH]c1=O (stereo unspecified) | 13% | 0% | 16% | -6% | 21% | 19
C[C@@H]1CN([C@H](C)CO)C(=O)c2cc(Br)cnc2O[C@@H]1CN(C)C(=O)Nc1ccccc1 | 7% | -7% | . | -12% | 14% | 19
CC1CCN(S(=O)(=O)c2ccc3nc(Nc4cccc(C(F)(F)F)c4)ccc3c2)CC1 | . | 18µM* | . | ? | . | .
O=C1[C@H]2[C@H](C=CC[C@H]2C(=O)N2CCN(c3ccccc3)CC2)CCN1Cc1ccccc1 | 0% | ? | . | 14µM* | -3% | 2
O=[N+]([O-])c1nn(-c2ccc3c(c2)OCCO3)n(O)c1=Nc1ccccc1 | 2% | 26µM* | ? | 23µM* | -8% | 15
CC(C)(C)c1ccc(-c2nnc(SCCC#N)n2C2CCCC2)cc1 | ? | 18µM* | -15% | 18µM* | ? | -51*
O=C(C=Cc1ccccc1)c1cc(Br)ccc1O | 0% | ? | . | ? | -1% | -22
Cc1c(/C=C/C(=O)c2ccccc2O)cnn1C | 17% | -26% | ? | ? | ? | 18
CSCCC(NC(=O)COc1ccccc1)C(=O)N1CCN(c2ccccc2F)CC1 (stereo unspecified) | -1% | 15µM* | -11% | 23µM* | 9% | 0
Cc1cc(NCc2ccccc2)nc2ccccc12 | ? | ? | ? | ? | -29% | -3
CCC(=O)c1c[nH]c(C(=O)NCc2ccco2)c1 | 11% | 1% | 18% | -5% | 16% | 5
COc1ccc(CNC(=O)[C@@H](NC(=O)C2CCN(C(=O)[C@@H](N)CC(C)C)CC2)C(C)C)cc1 | 6% | -7% | ? | -9% | 7% | -12
COc1ccc(Cc2nnc(N/N=C/c3ccc(O)cc3)[nH]c2=O)cc1OC | ? | 1µM* | 5.8µM* | 0.65µM* | ? | -130*
Cc1ccc(C(Nc2ccccn2)c2ccc3cccnc3c2O)cc1 (stereo unspecified) | . | 21µM* | . | 5.8µM* | . | .
COc1ccc(-c2noc(-c3ccc(N4CCN(c5ccccc5OC)CC4)c([N+](=O)[O-])c3)n2)cc1 | . | 1% | . | 3% | . | .
CC(=O)OCC(=O)[C@@]1(O)CC[C@H]2[C@@H]3CCC4=CC(=O)C=C[C@]4(C)[C@H]3C(=O)C[C@@]21C | 23% | 16% | 0% | 0% | ? | -4
O=C1NC[C@H](CCCCN2C[C@H](Cc3ccc(O)cc3)N(CCc3ccccc3)C(=O)C2=O)N(CC2CCCCC2)C1=O | 15µM* | 30% | . | -4% | 18% | -2
CCOC(=O)N1CC=C2C(C#N)=C(N)C(C#N)(C#N)[C@H](c3ccc(OC(C)C)c(OCC)c3)[C@H]2C1 | -6% | -114% | 13µM* | ? | -9% | 1
COC(=O)CNc1cc(S(=O)(=O)N2CCCCC2)ccc1Oc1ccc(C(=O)OC)cc1 | -21% | ? | ? | ? | -9% | 4
